This is an account of results in PubChem BioAssay AID720697 (Broad Institute, 2013).

Results with a measured potency or affinity are listed apart. Records with an inconclusive call do not appear. Calls of active or inactive are those of the source.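 The calls were made as follows: active = signal loss with fitted half-maximal concentration at or below twice the top valid tested dose in every test run; inconclusive = runs disagree, flat 30 to 70% signal loss, or poor fit; inactive = all runs flat, opposite direction, or potency beyond limit.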

This assay can be described thus: HEK293T cytotoxicity, dose response, cytotoxicity control for miR-122 modulator project, cell-based, inhibitor set, cherry-pick, set 2 (AID 720697).

For the compound `COc1ccc(C#Cc2ccc3c(c2)O[C@@H](CN(C)C(=O)CN2CCOCC2)[C@@H](C)CN([C@H](C)CO)S3(=O)=O)cc1`, the outcome was inactive.

On to `CCNC(=O)C[C@@H]1CC[C@H]2[C@@H](COc3ccc(NC(=O)Nc4ccc(F)cc4)cc3C(=O)N2C)O1`, for which the compound was classed as inactive.

With `CC(C)N(C[C@H]1[C@H](c2ccccc2)[C@@H](CO)N1S(C)(=O)=O)C(=O)CN(C)C`, the compound was classed as inactive.

For the compound `N#Cc1cccc(NC(=O)Nc2cccs2)c1`, the outcome was inactive.

Consider `CN1C(=O)c2cc(NC(=O)c3cccc(F)c3)ccc2OC[C@H]2O[C@@H](CC(=O)O)CC[C@@H]21`, for which the result was inactive.

For the compound `CN1C(=O)c2cc(NC(=O)c3cccc(F)c3)ccc2OC[C@H]2O[C@H](CC(=O)N3CCc4ccccc4C3)CC[C@H]21`, the outcome was inactive.

With `CN1C(=O)c2cc(NC(=O)Cc3ccccc3)ccc2OC[C@H]2O[C@H](CC(=O)O)CC[C@H]21`, the compound was called inactive.

Consider `C/C=C/c1ccc([C@@H]2[C@@H](CNC(=O)CC)N(Cc3ccccn3)[C@H]2CO)cc1`, for which the outcome was inactive.

`COc1ccc(-c2cc(-c3nc4ccccn4c3NCc3ccccc3)ccc2OC)cc1`: the result was inactive.

Consider `CCC(=O)N(C)C[C@@H]1[C@H](c2ccc(-c3ccccc3F)cc2)[C@H](CO)N1C(C)=O`, for which the call was inactive.

`CCCNC(=O)N1C[C@@H]2[C@H](c3ccccc31)[C@H](CO)N2C(=O)C1CCOCC1`: the outcome was inactive.

Take `CCCC#Cc1ccc2c(c1)O[C@H](CN(C)C(=O)COC)[C@H](C)CN([C@@H](C)CO)S2(=O)=O`: the result was inactive.

For the compound `CCS(=O)(=O)Nc1ccc2c(c1)C(=O)N(C)[C@@H]1CC[C@@H](CC(=O)NCCCN3CCOCC3)O[C@H]1CO2`, the call was inactive.

Turning to `CNC(=O)C[C@H]1CC[C@@H]2[C@H](COc3ccc(NC(=O)NC(C)C)cc3C(=O)N2C)O1`, the compound was classed as inactive.

For the compound `CN1C(=O)c2cc(NC(=O)Nc3cccc(Cl)c3)ccc2OC[C@H]2O[C@@H](CC(=O)NCCc3ccncc3)CC[C@H]21`, the outcome was inactive.

For the compound `CC#CCCCC(=O)Nc1ccccc1C(=O)O`, the compound was classed as inactive.

Consider `CNC(=O)C[C@H]1CC[C@@H]2[C@H](COc3ccc(NC(=O)c4cccc(OC)c4)cc3C(=O)N2C)O1`, for which the compound was called inactive.

In the case of `COc1cccc(COc2cc3ccccc3nc2C)c1`, the outcome was inactive.

As for `COCC(=O)N(C)C[C@H]1Oc2cc(-c3ccc(C#N)cc3)ccc2S(=O)(=O)N([C@H](C)CO)C[C@H]1C`, the compound was classed as inactive.

Consider `COc1ccc(CNC(=O)C[C@H]2CC[C@H]3[C@H](COc4ccc(NC(=O)C(C)C)cc4C(=O)N3C)O2)cc1`, for which the compound was called inactive.

Consider `COc1cccc(CNC(=O)C[C@@H]2CC[C@H]3[C@H](COc4ccc(NC(C)=O)cc4C(=O)N3C)O2)c1`, for which the compound was called inactive.

As to `CC(=O)N1[C@H](CO)[C@@H](c2ccccc2)[C@H]1CN(C)C(=O)CN1CCOCC1`, the compound was classed as inactive.

Turning to `c1ccc(-c2nnc3n2CCCC3)cc1`, the call was inactive.

For the compound `COc1ccc(C(=O)N2C[C@H]3[C@@H](c4ccccc42)[C@@H](CO)N3C(=O)Cc2ccccn2)cc1`, the compound was called inactive.

Regarding `Cc1onc(-c2ccccc2)c1C(=O)NCc1ccccn1`, the compound was classed as inactive.

On to `COCC(=O)Nc1ccc2c(c1)C(=O)N(C)[C@@H]1CC[C@@H](CC(=O)NC3CCCC3)O[C@H]1CO2`, for which the outcome was inactive.

Consider `CNC(=O)C[C@H]1CC[C@H]2[C@H](COc3ccc(NC(=O)c4cccc(OC)c4)cc3C(=O)N2C)O1`, for which the outcome was inactive.

As for `CN1C(=O)c2cc(NS(=O)(=O)c3cccc(F)c3)ccc2OC[C@@H]2O[C@@H](CC(=O)O)CC[C@@H]21`, the outcome was inactive.

Take `COc1cccc(NC(=O)N2[C@H](CO)[C@@H](c3ccccc3)[C@H]2CNCC(C)C)c1`: the call was inactive.

Take `CNC(=O)C[C@@H]1CC[C@H]2[C@@H](COc3ccc(NC(=O)c4ccc(C(F)(F)F)cc4)cc3C(=O)N2C)O1`: the outcome was inactive.

As for `CN1C(=O)c2cc(NC(=O)C3CCOCC3)ccc2OC[C@H]2O[C@H](CC(=O)NCc3ccc4c(c3)OCO4)CC[C@@H]21`, the compound was classed as inactive.

Consider `CC(C)NC(=O)N(C)C[C@H]1Oc2cc(C#C[C@H](C)O)ccc2S(=O)(=O)N([C@@H](C)CO)C[C@H]1C`, for which the outcome was inactive.

Consider `COc1ccc(S(=O)(=O)N(C)C[C@@H]2Oc3cc(-c4cccc(F)c4)ccc3S(=O)(=O)N([C@H](C)CO)C[C@H]2C)cc1`, for which the call was inactive.

For the compound `C/C=C/c1ccc([C@H]2[C@@H](CO)N(Cc3ccccn3)[C@H]2CNC(=O)CC)cc1`, the call was inactive.

For the compound `CNC(=O)C[C@@H]1CC[C@H]2[C@@H](COc3ccc(NC(=O)C(C)C)cc3C(=O)N2C)O1`, the compound was classed as inactive.

For `COCC(=O)Nc1ccc2c(c1)C(=O)N(C)[C@@H]1CC[C@H](CC(=O)NCc3ccccc3F)O[C@H]1CO2`, the call was inactive.

In the case of `CCCC(NS(=O)(=O)c1ccc(Br)cc1)C(=O)O` (stereo not drawn), the compound was called inactive.

As to `O=C(Nc1nc(-c2cc3ccccc3o2)cs1)c1ccc(S(=O)(=O)N2CCCC2)cc1`, the call was inactive.

For `CN1C(=O)c2cc(NC(=O)c3cccc(F)c3)ccc2OC[C@@H]2O[C@@H](CC(=O)O)CC[C@H]21`, the outcome was inactive.

Regarding `C=CCNC(=S)NNC(=O)c1cccn(Cc2ccc(Cl)c(Cl)c2)c1=O`, the compound was called inactive.

For the compound `CC(C)NC(=O)N1C[C@@H]2[C@H](c3ccccc31)[C@H](CO)N2Cc1ccccc1`, the call was inactive.

As for `CCC(=O)N1[C@@H](CO)[C@H](c2ccccc2)[C@@H]1CN(C(C)C)S(C)(=O)=O`, the call was inactive.

Take `COc1ccc(-c2c(C)nn3c(N)c(-c4ccccc4)cnc23)cc1OC`: the outcome was inactive.

As for `Cc1cc(C)nc(NS(=O)(=O)c2ccc(NC(=S)NC(=O)C3CCCC3)cc2)n1`, the outcome was inactive.

As to `C[C@@H]1CN([C@@H](C)CO)S(=O)(=O)c2ccc(C3=CCCCC3)cc2O[C@@H]1CN(C)C(=O)Cc1ccncc1`, the compound was classed as inactive.

Turning to `COc1cccc(-c2csc(N3CCN(CC(=O)Nc4ccc5c(c4)OCO5)CC3)n2)c1`, the result was inactive.

As to `O=C(Nc1ccccc1)N1C[C@@H]2[C@H](c3ccccc31)[C@H](CO)N2C(=O)c1ccncc1`, the result was inactive.

On to `CCN(C[C@H]1[C@H](c2ccccc2)[C@@H](CO)N1S(C)(=O)=O)C(=O)C1CC1`, for which the compound was called inactive.

With `COc1ccc(-c2cc(C3CCN(c4ccc(C(C)=O)cc4[N+](=O)[O-])CC3)[nH]n2)cc1`, the compound was called inactive.

`O=c1c2c3c(sc2nc2n1CCC2)CCCC3`: the outcome was inactive.

As for `Cc1cc(C)cc(NC(=O)Nc2ccc3c(c2)C(=O)N(C)[C@@H]2CC[C@H](CC(=O)O)O[C@@H]2CO3)c1`, the call was inactive.

As to `COc1ccccc1-c1ccc2c(c1)O[C@@H](CN(C)S(=O)(=O)c1ccc(F)cc1)[C@@H](C)CN([C@@H](C)CO)S2(=O)=O`, the call was inactive.

Turning to `CCOC(=O)CSc1nnnn1-c1cccc2ccccc12`, the compound was called inactive.
